Data published in PubChem BioAssay AID1159580 (chemical genetic matrix, 2015).
Hit rate of the full screen: of about 5,500 compounds, about 2,000 (36%) were called active. Inconclusive results (about 18%) are left out. No stated cut-off is given here; in the data, active means normalized growth mostly below about 0.91 (no sharp cut-off); inconclusive means no clear call, values can overlap the other calls; inactive means mostly above about 0.92. This is one part of the list.

Experiment: chemical genetic growth profiling, strain panel (AID 1159580);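 further: tested at 20 µM; growth read once vehicle control cultures reached saturation at 30 °C; 1 = growth at the plate median or of vehicle wells; lower values mean less growth of the strain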
Conditions: growth OD

Measured: normalized growth

Nc1nc2ncc(=O)[nH]c2c(=O)[nH]1
inactive: S. cerevisiae deletion strains, locus YJR075W, strain HOC1, hits give low values 1.02 | S. cerevisiae deletion strains, locus YKL009W, strain mrt4, hits give low values 0.973 | S. cerevisiae deletion strains, locus YKL068W, hits give low values 0.981 | S. cerevisiae deletion strains, locus YKL085W, strain MDH1 (second series), hits give low values 0.991 | S. cerevisiae deletion strains, locus YKL085W, strain MDH1, hits give low values 0.991 | S. cerevisiae deletion strains, locus YKL160W, strain elf1, hits give low values 0.975 | S. cerevisiae deletion strains, locus YKL190W, strain CNB1, hits give low values 0.991 | S. cerevisiae deletion strains, locus YKR001C, strain vps1, hits give low values 0.999 | S. cerevisiae deletion strains, locus YKR026C, strain gcn3, hits give low values 0.977 | S. cerevisiae deletion strains, locus YKR091W, strain srl3, hits give low values 0.979 | S. cerevisiae deletion strains, locus YLL001W, strain dnm1, hits give low values 0.946 | S. cerevisiae deletion strains, locus YLL026W, hits give low values 0.982 | S. cerevisiae deletion strains, locus YLL041C, strain sdh2, hits give low values 0.976 | S. cerevisiae deletion strains, locus YLR027C, strain aat2, hits give low values 0.984 | S. cerevisiae deletion strains, locus YLR039C, strain RIC1, hits give low values 0.997 | S. cerevisiae deletion strains, locus YLR058C, strain SHM2, hits give low values 0.996 | S. cerevisiae deletion strains, locus YLR102C, strain apc9, hits give low values 0.984 | S. cerevisiae deletion strains, locus YLR113W, strain HOG1, hits give low values 0.941 | S. cerevisiae deletion strains, locus YLR221C, strain rsa3, hits give low values 0.977 | S. cerevisiae deletion strains, locus YLR258W, strain gsy2, hits give low values 0.982 | S. cerevisiae deletion strains, locus YLR262C, strain YPT6 (second series), hits give low values 0.986 | S. cerevisiae deletion strains, locus YLR262C, strain YPT6, hits give low values 0.994 | S. cerevisiae deletion strains, locus YLR268W, strain sec22, hits give low values 1.01 | S. cerevisiae deletion strains, locus YLR320W, strain mms22, hits give low values 0.972 | S. cerevisiae deletion strains, locus YLR330W, strain CHS5, hits give low values 0.992 | S. cerevisiae deletion strains, locus YLR342W, strain FKS1 (second series), hits give low values 0.997 | S. cerevisiae deletion strains, locus YLR342W, strain FKS1, hits give low values 0.987 | S. cerevisiae deletion strains, locus YLR357W, strain rsc2, hits give low values 0.967 | S. cerevisiae deletion strains, locus YLR370C, strain arc18, hits give low values 0.965 | S. cerevisiae deletion strains, locus YLR371W, strain rom2, hits give low values 0.976 | S. cerevisiae deletion strains, locus YLR384C, strain iki3, hits give low values 0.968 | S. cerevisiae deletion strains, locus YLR418C, strain cdc73, hits give low values 1.05 | S. cerevisiae deletion strains, locus YML016C, strain PPZ1, hits give low values 1 | S. cerevisiae deletion strains, locus YML032C, strain rad52, hits give low values 0.967 | S. cerevisiae deletion strains, locus YML120C, strain ndi1, hits give low values 0.972 | S. cerevisiae deletion strains, locus YML124C, strain tub3, hits give low values 0.998 | S. cerevisiae deletion strains, locus YMR058W, strain fet3, hits give low values 0.988 | S. cerevisiae deletion strains, locus YMR078C, strain ctf18, hits give low values 0.979 | S. cerevisiae deletion strains, locus YMR125W, strain sto1, hits give low values 0.969 | S. cerevisiae deletion strains, locus YMR129W, hits give low values 0.972 | S. cerevisiae deletion strains, locus YMR205C, strain PFK2, hits give low values 0.967 | S. cerevisiae deletion strains, locus YMR223W, strain ubp8, hits give low values 0.989 | S. cerevisiae deletion strains, locus YMR231W, strain pep5, hits give low values 0.979 | S. cerevisiae deletion strains, locus YMR263W, strain SAP30, hits give low values 1.01 | S. cerevisiae deletion strains, locus YMR307W, strain GAS1, hits give low values 1 | S. cerevisiae deletion strains, locus YNL067W, strain RPL9B, hits give low values 1.03 | S. cerevisiae deletion strains, locus YNL071W, strain lat1, hits give low values 0.984 | S. cerevisiae deletion strains, locus YNL128W, strain TEP1, hits give low values 1.03 | S. cerevisiae deletion strains, locus YNL153C, strain GIM3, hits give low values 1.01 | S. cerevisiae deletion strains, locus YNL183C, strain NPR1, hits give low values 0.942 | S. cerevisiae deletion strains, locus YNL209W, strain ssb2, hits give low values 0.993 | S. cerevisiae deletion strains, locus YNL233W, strain BNI4, hits give low values 1.01 | S. cerevisiae deletion strains, locus YNL248C, strain rpa49, hits give low values 0.98 | S. cerevisiae deletion strains, locus YNL250W, strain rad50, hits give low values 0.987 | S. cerevisiae deletion strains, locus YNL271C, strain bni1, hits give low values 0.995 | S. cerevisiae deletion strains, locus YNL298W, strain CLA4, hits give low values 1 | S. cerevisiae deletion strains, locus YNL307C, strain MCK1, hits give low values 0.991 | S. cerevisiae deletion strains, locus YNL322C, strain KRE1 (second series), hits give low values 0.967 | S. cerevisiae deletion strains, locus YNL322C, strain KRE1, hits give low values 1.01 | S. cerevisiae deletion strains, locus YNR049C, strain mso1, hits give low values 0.973 | S. cerevisiae deletion strains, locus YNR052C, strain pop2, hits give low values 0.983 | S. cerevisiae deletion strains, locus YOL006C, strain TOP1, hits give low values 1.11 | S. cerevisiae deletion strains, locus YOL012C, strain htz1 0.879 | S. cerevisiae deletion strains, locus YOL147C, strain pex11, hits give low values 0.978 | S. cerevisiae deletion strains, locus YOR001W, strain rrp6, hits give low values 0.986 | S. cerevisiae deletion strains, locus YOR061W, strain CKA2, hits give low values 1.01 | S. cerevisiae deletion strains, locus YOR069W, strain VPS5, hits give low values 1 | S. cerevisiae deletion strains, locus YOR070C, strain gyp1, hits give low values 0.983 | S. cerevisiae deletion strains, locus YOR080W, strain dia2, hits give low values 0.978 | S. cerevisiae deletion strains, locus YOR083W, strain WHI5, hits give low values 0.966 | S. cerevisiae deletion strains, locus YOR106W, strain vam3, hits give low values 0.988 | S. cerevisiae deletion strains, locus YOR136W, strain idh2, hits give low values 0.987 | S. cerevisiae deletion strains, locus YOR144C, strain elg1, hits give low values 0.989 | S. cerevisiae deletion strains, locus YOR184W, strain ser1, hits give low values 0.968 | S. cerevisiae deletion strains, locus YOR231W, strain MKK1, hits give low values 0.938 | S. cerevisiae deletion strains, locus YOR265W, strain rbl2, hits give low values 0.981 | S. cerevisiae deletion strains, locus YOR270C, strain vph1, hits give low values 0.951 | S. cerevisiae deletion strains, locus YOR290C, strain snf2, hits give low values 0.911 | S. cerevisiae deletion strains, locus YOR316C, strain cot1, hits give low values 0.985 | S. cerevisiae deletion strains, locus YPL051W, strain arl3, hits give low values 0.984 | S. cerevisiae deletion strains, locus YPL055C, strain LGE1, hits give low values 1.02 | S. cerevisiae deletion strains, locus YPL078C, strain atp4, hits give low values 0.97 | S. cerevisiae deletion strains, locus YPL106C, strain sse1, hits give low values 0.948 | S. cerevisiae deletion strains, locus YPL240C, strain hsp82, hits give low values 0.984 | S. cerevisiae deletion strains, locus YPL241C, strain CIN2, hits give low values 0.994 | S. cerevisiae deletion strains, locus YPL256C, strain CLN2, hits give low values 0.963 | S. cerevisiae deletion strains, locus YPR119W, strain clb2, hits give low values 0.974 | S. cerevisiae deletion strains, locus YPR141C, strain kar3, hits give low values 0.975 | S. cerevisiae deletion strains, locus YPR163C, strain tif3, hits give low values 0.988 | S. cerevisiae deletion strains, locus YPR167C, strain met16, hits give low values 1 | S. cerevisiae deletion strains, strain wtn01, hits give low values 0.994 | S. cerevisiae strains, strain wild type, hits give low values 1
